Source: PubChem BioAssay (National Center for Advancing Translational Sciences (NCATS))
An excerpt weighted towards active compounds, which were near 12% of everything screened.
G9a inh: G9a (human) methyltransferase inhibition | Q96KQ7 | G9a H3K9 monomethylation, AlphaScreen, 2 h | Potency, µM (titrated, usually from 102 µM), inactives show at the highest dose activity, negative = inhibition, hits mostly inhibitors | 350,000 tested, 8.8% active | AID 504332; further: on the % scale 0 is the no-effect control and ±100 the full control effect; nearly all actives have a fitted effect of over 75% in size
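G9a (20 nM) was preincubated 15 min with compound, then reacted 2 h at room temperature with 500 nM biotin-H3K9 peptide and 20 µM SAM. Monomethyl-H3K9 detected by AlphaScreen using anti-H3K9me1 antibody.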
BAZ2B inh: blocks human BAZ2B | 360,000 tested, 4.4% active | Q9UIF8 | AID 504333 | Potency, µM (highest dose often 114 µM), without a hit: at the highest dose activity change, negative = inhibition, most hits filed as inhibitors | AlphaScreen BAZ2B-H3K14Ac peptide displacement; further: on the % scale 0 is the no-effect control and ±100 the full control effect; nearly all actives have a fitted effect of over 60% in size
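Complex of BAZ2B and biotin-H3K14Ac (50 nM apiece) forms over 30 min at RT, then faces library compounds up to 110 uM for another 30 min; AlphaScreen beads added, 20 min dark incubation, luminescence read.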
HP1b chromo inh: HP1-beta chromodomain-methylated histone interaction inhibition. P83916. AlphaScreen HP1-beta / biotin-H3K9me3 peptide binding. Potency, µM (doses to about 114 µM), for the others: top-dose activity change, negative = inhibition, usual class: inhibitors. 390,000 tested, 0.56% active. AID 540317; further: nearly all actives have a fitted effect of over 70% in size
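HP1-beta protein (50 nM final) preincubated 30 min at room temperature with biotinylated H3(1-18)K9me3 peptide (50 nM) in PBS pH 7.4, 0.01% Tween-20, then compound added for 30 min. AlphaScreen streptavidin donor/nickel chelate acceptor beads (10 ug/mL final), 30 min dark, luminescence read.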
JMJD2A Tudor inh: blocks the human JMJD2A Tudor domain; 390,000 tested, 4.4% active; AlphaScreen JMJD2A-Tudor / H3K4me3 peptide binding; Potency, µM (top dose mostly 114 µM), without a hit: top-dose activity change, negative = inhibition, most hits filed as inhibitors; AID 504339; further: on the % scale 0 is the no-effect control and ±100 the full control effect; nearly all actives have a fitted effect of over 50% in size
Target sequence (O75164 whole entry, looked up, the tested form may be a part): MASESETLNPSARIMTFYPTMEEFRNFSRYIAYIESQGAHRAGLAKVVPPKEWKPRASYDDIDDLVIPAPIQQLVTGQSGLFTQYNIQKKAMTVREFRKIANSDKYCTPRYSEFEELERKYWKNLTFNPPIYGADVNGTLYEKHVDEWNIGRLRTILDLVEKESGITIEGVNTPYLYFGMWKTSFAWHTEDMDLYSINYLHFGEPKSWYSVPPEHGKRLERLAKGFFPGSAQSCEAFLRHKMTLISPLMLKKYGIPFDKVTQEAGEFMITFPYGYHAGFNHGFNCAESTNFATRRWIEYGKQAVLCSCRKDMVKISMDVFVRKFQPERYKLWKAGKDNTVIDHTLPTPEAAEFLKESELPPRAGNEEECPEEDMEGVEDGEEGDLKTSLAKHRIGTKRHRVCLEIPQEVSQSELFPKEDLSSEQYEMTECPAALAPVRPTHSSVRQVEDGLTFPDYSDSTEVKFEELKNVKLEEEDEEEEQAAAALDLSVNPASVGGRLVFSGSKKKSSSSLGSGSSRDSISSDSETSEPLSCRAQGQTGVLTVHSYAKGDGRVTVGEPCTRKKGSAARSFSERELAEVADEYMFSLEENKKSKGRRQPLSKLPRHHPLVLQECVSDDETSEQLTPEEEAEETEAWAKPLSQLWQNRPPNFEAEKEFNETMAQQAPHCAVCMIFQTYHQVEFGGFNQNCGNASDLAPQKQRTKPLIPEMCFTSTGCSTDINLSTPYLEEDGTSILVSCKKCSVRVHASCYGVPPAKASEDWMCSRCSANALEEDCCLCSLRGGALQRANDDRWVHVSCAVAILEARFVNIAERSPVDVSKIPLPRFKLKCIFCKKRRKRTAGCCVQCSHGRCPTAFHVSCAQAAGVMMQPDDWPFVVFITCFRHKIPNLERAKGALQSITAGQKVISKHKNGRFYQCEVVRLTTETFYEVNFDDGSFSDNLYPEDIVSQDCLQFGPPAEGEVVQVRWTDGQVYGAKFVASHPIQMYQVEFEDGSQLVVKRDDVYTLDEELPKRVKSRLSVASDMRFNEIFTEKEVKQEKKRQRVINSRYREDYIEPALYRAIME
Sfp PPTase inh: blocks B. subtilis Sfp PPTase activity; Q9F4F7; Biochemical Sfp PPTase activity, qHTS; Potency, µM, inactives show largest response in the series, negative = inhibition, most hits filed as inhibitors; 310,000 tested, 3.5% active; AID 1490;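 further: the enzyme is Sfp with the accession as filed and its product quenches rhodamine fluorescence; 0% = enzyme reaction without inhibitor and -100% = no enzyme wells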
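Reaction rates are the 30-min fluorescence difference (ex 525, em 598 nm) in wells containing 15 nM Sfp, 5 uM rhodamine-CoA and 12.5 uM BHQ-2-YbbR at pH 7.6 with 10 mM MgCl2.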
L3MBTL1 inh: inhibitors of human L3MBTL1. Potency, µM (series often up to 57.1 µM), without a hit: at the highest dose activity, negative = inhibition, hits mostly inhibitors. AlphaScreen L3MBTL1–H3K9me1 peptide binding. Q9Y468. 230,000 tested, 0.66% active; further: on the % scale 0 is the no-effect control and ±100 the full control effect; nearly all actives have a fitted effect of over 60% in size
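Displacement of a biotinylated histone H3(1-15) peptide monomethylated at Lys9 (75 nM) from L3MBTL1 (50 nM) was measured by AlphaScreen after a 30 min room-temperature compound incubation; cefsulodin titration served as intraplate control.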
Active calls of the source: *; ? = inconclusive; . = no result shown; ! = repeats disagree; [ ] = another dose, or the depositor's remark. The call rests on the fitted dose curve; in most records, active means well fitted curve in the direction sought with a large enough effect; inconclusive means small, poorly fitted or top-dose-only effect, or another doubt; inactive means no such curve, though single readings can be large; an effect the other way counts as inactive or inconclusive. Potency means the concentration at half of the fitted maximal effect.

SMILES	G9a inh	BAZ2B inh	HP1b chromo inh	JMJD2A Tudor inh	Sfp PPTase inh	L3MBTL1 inh
CCCC/C(O)=C1\C(=O)CCCC1=NCCc1c(C)[nH]c2ccc(OC)cc12	71µM*	?	-24%	?	14%	.
C=CCNC(=O)C(=O)NCCOc1ccccc1Cl	-11%[59 µM]	11%	38%	6%	-7%	9%
CCOC(=O)CSc1nnc(-c2ccco2)n1-c1ccc(C)cc1	-10%[12.7 µM]	-11%	39%	-9%[57.1 µM]	-6%	.
Cc1ccc(S(=O)(=O)Nc2cc3c(cc2NCc2ccccc2)n(C)c(=O)n3C)c(C)c1	11µM*	50µM*	-16%	?	.	.
O=C1CCC/C1=C/Nc1cccc(F)c1	.	-21%	-11%	50µM*	-8%	2%
O=C1CC[C@H](C(=O)O)N1	20%[59 µM]	.	.	.	10%	.
Cc1ccc(Cn2c(=O)c3c(nc4n3CCN4c3cc(C)cc(C)c3)n(C)c2=O)cc1	1%[59 µM]	-15%	1%	-20%	.	.
Cc1ccc(-n2c3nc(=O)n(C)c(=O)c-3cc3c(Cl)cccc32)c(C)c1	-7%[59 µM]	.	26%	-6%	.	.
CC(C)c1cnc2c(c1SCC(=O)NCc1ccccc1)c(=O)n(C)c(=O)n2C	14%[59 µM]	12%	13%[57 µM]	-17%	.	.
S=C1NCCc2ccc(Cl)cc2C1c1ccccc1Cl (stereo not given)	?	45µM*	-27%	?	13%	-8%
O=C(N/N=C/c1ccc(Cl)cc1Cl)c1ccc2nc[nH]c2c1	71µM*	-33%	26%	7%	-18%	.
COc1ccc(CC(=O)Nc2c(C(=O)N3CCN(c4ccccc4OC)CC3)oc3ccccc23)cc1OC	35µM*	?	9%	?	-5%	.
CCCS(=O)(=O)c1c(S(=O)(=O)CCC)c2c(N)cccn2c1C(=O)c1ccc(Br)cc1	11µM*	-39%	-6%	?	-24%	-7%
Nc1nn(-c2ccccc2)c(N)c1N=Nc1ccccc1F	?	35µM*	-33%	?	-8%	-24%
COC(=O)c1cc2oc(C)cc2n1Cc1cccc(Cl)c1	14µM*	-39%	18%	17%	.	.
CCC(c1nnnn1Cc1ccco1)N(Cc1cc2cc(C)cc(C)c2[nH]c1=O)CC1CCCO1 (stereo not given)	?	?	?	-21%[11.4 µM]	22µM*	.
CCNC(=S)N(Cc1cc2cc(C)c(C)cc2[nH]c1=O)C1CCCC1	-5%	-15%	11%	-25%	8%	0%
Cc1cccc(-n2c(-c3ccoc3C)n[nH]c2=S)c1	6.3µM*	-11%	-17%	8.9µM*	?	-5%
CCCCn1c(SCC(=O)c2ccc3c(c2)OCCO3)nnc1-c1ccoc1C	?	89µM*	-3%	?	-13%	.
Cc1ccc(-c2nnc3ccc(SC(C)C(=O)O)nn23)cc1 (stereo not given)	3.5µM*	-30%	?	40µM*	?	5%
CC1Cc2cc(/C(O)=C3/C(=O)C(=O)N(Cc4cccnc4)C3c3cccc(O)c3)ccc2O1 (stereo not given)	?	-20%	61%	14%	3%	.
COc1ccccc1C1(CC(=O)N2CCOCC2)CCOC(C(C)C)C1 (stereo not given)	50µM*	?	-7%	-10%[11.4 µM]	-15%	.
CCc1c(CN2CCN(c3cccc(C)c3C)CC2)csc1C	9%[59 µM]	5%	61%	-2%	.	.
COC(=O)NC(c1ccccc1)C1(C(=O)OC)C(=O)Cc2ccccc21 (stereo not given)	.	.	.	.	-2%	.
COc1cccc(-c2csc(N3CCN(C(=O)Nc4ccc(F)cc4)CC3)n2)c1	?	-29%	-22%	-21%	12%	-8%
SMILES	G9a inh	BAZ2B inh	HP1b chromo inh	JMJD2A Tudor inh	Sfp PPTase inh	L3MBTL1 inh
O=c1c2oc3ccccc3c2n(Cc2ccc(Cl)cc2)c(=O)n1Cc1ccccc1	6%[59 µM]	-20%	44%	1%	.	.
COc1ccc(C(=O)Nc2nc3ccccc3s2)cc1OC	.	3%	34%	-15%	?	66%
COc1ccc(CCN2C(=O)C3C4CCC(C4=C(C)C)C3C2=O)cc1OC (stereo not given)	18%[59 µM]	-7%	21%	-2%	1%	1%
Cc1cccn2c(=O)c3cc(C(=O)NCc4ccccc4)c(=N)n(CCOCCO)c3nc12	-34%[59 µM]	2%	-4%	-20%	.	.
CN(C)c1ccc(NC(=O)COC(=O)c2cc(=O)c3ccccc3o2)cc1	10µM*	-31%	38%	-15%	-6%	3%
Cc1ccc(NCc2ccccc2OCc2ccccc2F)cc1	?	?	-25%	?	-3%	.
O=S(=O)(NCc1ccccc1)c1ccc2ccccc2c1	4%	6%	38%	12%	2%	.
O=c1c(-c2cccs2)nc2cnc(N3CCOCC3)nc2n1CCc1ccccc1	22%[0.501 µM]	.	.	.	-9%	.
COc1ccc(C=NNc2ccc(S(=O)(=O)Nc3ccccc3C(=O)O)cc2[N+](=O)[O-])c(OC)c1	.	.	20µM*	35µM*	.	?
CCOC(=O)CN1C(=O)N[C@H](c2ccc(Br)cc2)C(C(C)=O)=C1C	45µM*	-24%	25%	-28%	?	-13%
CN(CCC1CCOCC1)C(=O)CC1C(=O)NCCN1Cc1c(F)cccc1Cl (stereo not given)	40µM*	-19%	29%	-9%	14%	.
CCC(C)C(=O)Nc1cc(Cl)ccc1C(=O)O (stereo not given)	-39%	-37%	-12%	-15%	26%	-6%
Cc1ccc(S(=O)(=O)Oc2ccc(/C=N/N=C3/NC(=O)C(CC(=O)O)S3)cc2)cc1 (stereo not given)	11%	?	-10%	-23%	21%	-2%
Cc1ccc(-c2nc(S(=O)(=O)c3ccccc3)c(N3CCN(c4ccccc4)CC3)o2)cc1	-4%[59 µM]	-3%	17%	-22%	.	.
CC(C)C[C@@H](C=O)NC(=O)[C@H](CC(C)C)NC(=O)[C@H](CC(C)C)NC(=O)OCc1ccccc1	8.9µM*	.	.	.	-9%	.
CCOc1ccccc1NC(=O)C(C)Sc1nc(-c2ccccc2)c(C#N)c(=O)[nH]1 (stereo not given)	-23%[59 µM]	-24%	12%	-27%	.	.
CCOc1ccc(N2C(=O)N(Cc3ccc(C)cc3C)c3ccccc3S2(=O)=O)cc1	-12%[59 µM]	-3%	33%	-17%	.	.
CCOC(=O)C1=C(CC)OC(N)=C(C#N)C1c1ccsc1 (stereo not given)	56µM*	?	30%	-1%	?	-11%
COCCCNC(=O)CN1C(=O)c2c(c3ccccc3n2C)C1c1ccc(OC)cc1 (stereo not given)	2%[59 µM]	-16%	37%	6%	.	.
C=CCn1c(Cc2csc(N)n2)nnc1SCC(=O)OCC	9%[59 µM]	28µM*	17%	45µM*	-7%	.
